Measured values reported in article PMC8384837, “Expanding the binding specificity for RNA recognition by a PUF domain”.
Changes are numbered by the printed parent chain.

Columns and labels:
Experiment in all cases: yeast three-hybrid, YBZ-1, SC-Leu-His + 0.5 mM 3-AT, 4 days
Conditions in all cases: tags: N-Gal4 AD-HA kept; label: inside an RPR1-promoter hybrid RNA with tandem MS2 sites; ssRNA
[1] = molecular target: PUM1 PUF domain R3-LRA (Homo sapiens, UniProt Q14671 828-1176, C935L;Q939A)
Summary of the method: (§1)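 Sequencing with Illumina followed PCR amplification of the repeat regions from transformants grown four days on SC-Leu (input) or SC-Leu-His + 0.5 mM 3-AT (selection). The transformants were strain YBZ-1 with a LexA–MS2 coat fusion and a HIS3 reporter, carrying Pumilio-1 PUF domain libraries and matching RNA elements. The interaction score is the log change in variant frequency from input to selection, computed in log2 with a pseudocount of 1 for absent variants.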

[2] = molecular target: PUM1 PUF domain R3-NPV (Homo sapiens, UniProt Q14671 828-1176, C935N;R936P;Q939V)
Summary of the method: as §1

[3] = molecular target: PUM1 PUF domain R5-RNR (Homo sapiens, UniProt Q14671 828-1176, C1007R;R1008N;Q1011R)
Summary of the method: as §1

[4] = molecular target: PUM1 PUF domain R5-RHI (Homo sapiens, UniProt Q14671 828-1176, C1007R;R1008H;Q1011I)
Summary of the method: as §1

[5] = molecular target: T1, PUM1 PUF domain R6-NFC (Homo sapiens, UniProt Q14671 828-1176, Y1044F;Q1047C)
T1 sequence: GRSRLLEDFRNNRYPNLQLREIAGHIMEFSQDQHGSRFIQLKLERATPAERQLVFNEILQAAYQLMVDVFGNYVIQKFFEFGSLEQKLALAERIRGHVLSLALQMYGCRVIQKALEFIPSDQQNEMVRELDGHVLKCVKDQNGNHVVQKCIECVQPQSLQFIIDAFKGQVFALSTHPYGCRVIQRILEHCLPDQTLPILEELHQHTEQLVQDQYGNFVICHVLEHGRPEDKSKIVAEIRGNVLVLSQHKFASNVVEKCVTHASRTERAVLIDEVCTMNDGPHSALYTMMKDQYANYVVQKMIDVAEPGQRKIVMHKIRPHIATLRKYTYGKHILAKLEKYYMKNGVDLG
Summary of the method: as §1

[6] = molecular target: T2, PUM1 PUF domain R6-QFR (Homo sapiens, UniProt Q14671 828-1176, N1043Q;Y1044F;Q1047R)
T2 sequence: T1 sequence with N216Q, C220R
Summary of the method: as §1

[7] = molecular target: PUM1 PUF domain R8-AFR (Homo sapiens, UniProt Q14671 828-1176, N1122A;Y1123F;Q1126R)
Summary of the method: as §1

[8] = molecular target: PUM1 PUF domain R8-SWR (Homo sapiens, UniProt Q14671 828-1176, N1122S;Y1123W;Q1126R)
Summary of the method: as §1

[9] = molecular target: PUM1 PUF domain R8-RYL (Homo sapiens, UniProt Q14671 828-1176, N1122R;Q1126L)
Summary of the method: as §1

[10] = molecular target: PUM1 PUF domain R1-KIR (Homo sapiens, UniProt Q14671 828-1176, S863K;R864I;Q867R)
Summary of the method: as §1

## GGCUAGAACUAGUGGAUCCCCCGGCGCCCGGCGGCUCGAGCCCGGGUAAGUGUAAUUAGUCUGCAUGCCGCCGGGCGCCAUGCCUGCAGGUCGACUCUAGAAAACAUG
[1]
  binding signal: 1.5 log2 enrichment (interaction score)
[2]
  binding signal: 2.64 log2 enrichment (interaction score)

## GGCUAGAACUAGUGGAUCCCCCGGCGCCCGGCGGCUCGAGCCCGGGUAAGUGUCAAUAGUCUGCAUGCCGCCGGGCGCCAUGCCUGCAGGUCGACUCUAGAAAACAUG
[3]
  binding signal: 3.17 log2 enrichment (interaction score)
[4]
  binding signal: 4.97 log2 enrichment (interaction score)

## GGCUAGAACUAGUGGAUCCCCCGGCGCCCGGCGGCUCGAGCCCGGGUAAGUGUAAAUAGUCUGCAUGCCGCCGGGCGCCAUGCCUGCAGGUCGACUCUAGAAAACAUG
[5]
  binding signal: 3.34 log2 enrichment (interaction score)
[6]
  binding signal: 7.93 log2 enrichment (interaction score)
[4]
  binding signal: 3.02 log2 enrichment (interaction score)
[7]
  binding signal: 3.56 log2 enrichment (interaction score)
[8]
  binding signal: 6.3 log2 enrichment (interaction score)
[9]
  binding signal: 5.73 log2 enrichment (interaction score)

## GGCUAGAACUAGUGGAUCCCCCGGCGCCCGGCGGCUCGAGCCCGGGUAAGCGUAAAUAGUCUGCAUGCCGCCGGGCGCCAUGCCUGCAGGUCGACUCUAGAAAACAUG
[7]
  binding signal: 3.34 log2 enrichment (interaction score)
[8]
  binding signal: 5.3 log2 enrichment (interaction score)
[9]
  binding signal: 5.95 log2 enrichment (interaction score)

## GGCUAGAACUAGUGGAUCCCCCGGCGCCCGGCGGCUCGAGCCCGGGUAAGUGUAAAUCGUCUGCAUGCCGCCGGGCGCCAUGCCUGCAGGUCGACUCUAGAAAACAUG
[10]
  binding signal: 4.83 log2 enrichment (interaction score)

## GGCUAGAACUAGUGGAUCCCCCGGCGCCCGGCGGCUCGAGCCCGGGUAAGUGUUAAUAGUCUGCAUGCCGCCGGGCGCCAUGCCUGCAGGUCGACUCUAGAAAACAUG
[4]
  binding signal: 5.86 log2 enrichment (interaction score)

## GGCUAGAACUAGUGGAUCCCCCGGCGCCCGGCGGCUCGAGCCCGGGUAAGUGCAAAUAGUCUGCAUGCCGCCGGGCGCCAUGCCUGCAGGUCGACUCUAGAAAACAUG
[6]
  binding signal: 4.65 log2 enrichment (interaction score)

## GGCUAGAACUAGUGGAUCCCCCGGCGCCCGGCGGCUCGAGCCCGGGUAAGUGUAAGUAGUCUGCAUGCCGCCGGGCGCCAUGCCUGCAGGUCGACUCUAGAAAACAUG
[1]
  binding signal: 4.29 log2 enrichment (interaction score)
